The sample as a whole holds a higher share of hits than the screen did.
Pf Dd2 growth = inhibitors of Plasmodium falciparum Dd2 growth; 120,000 compounds, 4.3% hits; Potency, µM (titrated, usually from 28.9 µM), most hits filed as inhibitors; P. falciparum Dd2 growth, SYBR Green, 72 h; AID 1347417; active means well fitted inhibition curve with a large enough effect; further: nearly all actives have a fitted effect of over 65% in size
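Readout: SYBR Green fluorescence, 485 nm excitation, 535 nm emission, after ~16 h lysis at 37C. Before that, Dd2-infected red cells (2.5% hematocrit) grew 72 h with compound, 29 uM top final concentration.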
Hits are given with their value; . = inactive.

SMILES | Pf Dd2 growth
Cc1cccc(NC(=O)COc2ccc3oc4c(c3c2)CCCC4)c1 | .
CC(=O)NC[C@H]1CCN(S(=O)(=O)c2ccc(C#N)cc2)C[C@H]1N(C)C | .
O=C(COc1ccccc1)N1CCC2(CC1)CC(N(Cc1ccccc1)C1CC1)CCO2 (stereo not drawn) | 3.2µM
O=C1OCC2=C1C(c1ccccc1)NC(=O)N2CC(=O)N1CCCCC1 (stereo not drawn) | .
Cc1ccc(NC(=O)Cn2c(SCc3cccc(F)c3)nc3ccncc32)c(C)c1 | .
Cc1cc(CNC(=O)CC2C=CS(=O)(=O)C2)c2[nH]c(-c3ccccc3)c(C)c2c1 (stereo not drawn) | .
CC1=C[C@@H](CN2C(=O)c3ccccc3C2=O)[C@H](C(C)C)C[C@H]1Cc1nc2ccccc2[nH]1 | .
Cc1ccc2c(c1)NC(=O)C(CC(=O)Nc1cc(Cl)ccc1C)O2 (stereo not drawn) | .
O=C(C1CC1)N(C1CCOCC1)C1CCN(S(=O)(=O)c2cc(F)cc(F)c2)CC1 | .
CCCS(=O)(=O)N1CCN(C2CCN(CCOC)C2=O)CC1 (stereo not drawn) | .
CCOC(=O)C1CCN(C(=O)C2CCN(C3=NS(=O)(=O)C(c4ccc(C)cc4)=C3CC)CC2)CC1 | 11µM
COc1cccc(CN2CC[C@H]3COC(=O)N3c3cc(C)ccc3C2)c1 | .
COc1ccc(-c2cc(C[C@H]3CNCC[C@H]3CC(=O)N3CCN(c4ccccc4)CC3)no2)cc1 | .
O=C(O)CCC(=O)N1CCCC2(Cc3ccccc3N(C(=O)C3CCCC3)C2)C1 (stereo not drawn) | .
CC1=C[C@@H](CNCc2ccccn2)[C@H](C(C)C)C[C@H]1Cc1nnc(-c2ccccc2)o1 | 3.5µM
Cc1[nH]nc(CCC(=O)N2CC[C@H](N3CCOCC3)[C@H](CCC(=O)O)C2)c1C | .
COc1ccccc1C(=O)N1CCCn2nc(C)c(-c3ccccc3-c3ccccc3)c21 | .
O=C(c1ccc(Cl)cc1)N1CC2(CCCN2Cc2ccc(Cl)cc2)Cc2ccccc21 (stereo not drawn) | 10µM
N#Cc1cccc(C(=O)N2CCCCCCNC(=O)[C@@H]3C[C@@H](c4nc(-c5cccnc5)no4)C[C@@H]32)c1 | .
CN1CC2(CCN(C(=O)C3CC3)CC2)CC1C(=O)N1CCOCC1 (stereo not drawn) | .
COc1ccc(C(=O)N2CCCCCCNC(=O)[C@@H]3CCC[C@@H]32)c(OC)n1 | .
CCn1cc2nc(SCc3ccccc3)n(Cc3ccc(C)cc3)c(=O)c2n1 | .
CN(Cc1cc(-c2cccs2)n[nH]1)C[C@@H]1CCCN2CCCC[C@H]12 | 7.08µM
CCCCN(C)CCCNC(=O)c1cc(-c2ccc(Br)s2)nc2ccccc12 | 11µM
Cc1n[nH]c(C)c1CCc1nc2c3ccccc3nc(SCC(=O)Nc3ccc(F)cc3)n2n1 | 8.91µM
SMILES | Pf Dd2 growth
COc1ccc2c(c1)c(CN1CCC3(CC1)CC(O)CCO3)cn2C (stereo not drawn) | .
Cc1noc(C)c1CC(=O)N1CCCC(COc2ccccc2C(=O)NC2CC2)C1 (stereo not drawn) | .
CCOc1ccc2nc(N(Cc3cccnc3)C(=O)C3CCCCC3)sc2c1 | 2.2µM
COc1ccc(-c2cc3c(nc2OC)nc(CC2CC2)n3C)cc1 | .
COc1ccc(CNC(=O)c2cc(C3CC3)nc3c2c(C)nn3-c2cccc(Cl)c2C)cc1 | .
COc1nccc(N2CCC(CC(=O)N3CCN(C4CCCCC4)CC3)CC2)n1 | .
CN[C@@H](CC(C)C)C(=O)N[C@H]1C[C@@](O)(C(=O)N[C@H]2CCCNC2=O)C[C@@H](O)[C@@H]1O | .
CC(=O)Nc1cccc(C(=O)N2CCC(n3cc(-c4nc(-c5ccccc5)no4)nn3)C2)c1 (stereo not drawn) | 4.5µM
COc1ccc(-c2noc([C@@H]3CCCN3C(=O)c3cc(Cl)ccc3F)n2)cc1OC | .
Clc1ccc(-c2noc3ncnc(NCCCN4CCN(c5ccccc5)CC4)c23)cc1 | 11.2µM
Cc1cc(C(=O)N2C[C@@H]3CCCN4CCC[C@@H]([C@H]34)[C@H]2CCCC(=O)N2CCOCC2)nn1C | .
CN1CC2(CCCN(Cc3cc4ccccc4o3)C2)OC1=O (stereo not drawn) | .
Cc1cccc(OCC2(CNC(=O)c3ccc(F)cc3)C[C@@H](O)[C@@H](O)C2)n1 (stereo partly drawn) | .
O=C(O)C1CN(CC2CC2)CCN(C(=O)c2cc(=O)[nH]o2)C1 (stereo not drawn) | .
CCCCC1CN(c2ccc(Cl)cc2)C(=O)CN1C(=O)CNC(=O)OC (stereo not drawn) | .
Cc1nnc(CN(C)C(=O)CC(c2ccccc2)c2ccc(Cl)cc2)o1 (stereo not drawn) | .
Cc1cc(F)ccc1NC(=O)CN1C(=O)NC2(CCC(C(C)(C)C)CC2)C1=O (stereo not drawn) | .
CCOC(=O)C1=CN(CC(=O)Nc2cc(C)ccc2OC)S(=O)(=O)N=C1C | .
O=C1CCCCC(C(=O)N2CCc3ccccc3C2)N1 (stereo not drawn) | .
CCN1C(=O)C2(CCN(S(=O)(=O)c3ccc4c(c3)CCC4)CC2)c2ccccc21 | .
COc1ccccc1CNC(=O)c1ccc2c(c1)C(O)CCCCCN2C (stereo not drawn) | .
FC(F)(F)CN1C2CCC1CN(c1nncc3ccccc13)C2 | .
COc1ccc(CNC(=O)C2(c3ccc(NS(C)(=O)=O)cc3)CCCCC2)cc1 | .
COc1ccc(-c2nc(C)nc3c2CCN(Cc2ccc(F)cc2)CC3)cc1 | .
CCCCCC(=O)Nc1nc2c(s1)C[C@@H]1[C@](C)(CO)[C@H](O)CC[C@@]1(C)[C@@H]2CC(=O)N(C)Cc1ccccc1 | .
SMILES | Pf Dd2 growth
COc1cccc(S(=O)(=O)N2CCN(C3CCN(C)C3=O)CC2)c1 (stereo not drawn) | .
CN1CCN(c2cc(=O)c3ccnc(N4CCN(c5ccccn5)CC4)c3o2)CC1 | .
O=C(c1ccc(OC(F)(F)F)cc1)N1CCN(c2cc(-c3ccccc3)[nH]n2)CC1 | .
Cc1cccc(CC(=O)N2CCCCCC2c2nnc(-c3ccccc3)o2)c1 (stereo not drawn) | .
O=C(NC1CCCN(c2cc(-c3ccccc3)[nH]n2)C1)C1CCCC1 (stereo not drawn) | .
COc1ccc(NC(=O)CC2C(=O)N(c3ccc(OC)cc3)C(=O)N2C2CCCCC2)cc1 (stereo not drawn) | .
Cc1nc2c(c(NC3CC3)n1)CCN(C(=O)c1ccc(=O)[nH]n1)CC2 | .
CCC(=O)C1=C(c2ccc(OC)c(OC)c2)N(C(=O)CC)n2c(nnc2-c2ccc(C)cc2)S1 | .
COc1ccc(Cn2c(C3CCN(C(=O)c4ccccc4Cl)CC3)n[nH]c2=O)cc1 | .
Cc1ccccc1[C@H]1C[C@@H](O)[C@@H](O)[C@@H]1NC(=O)c1ccc(C(F)(F)F)cc1 | .
Cc1nn2c(c1-c1ccccc1C(C)C)N(C(=O)C1CCOCC1)CCC2 | .
O=C1COCC2(CN1Cc1cccc(OC(F)(F)F)c1)CN(C(=O)C1CCOCC1)C2 | .
COCCc1noc(CN(C)c2cc(C3CC(O)C3)nc(C)n2)n1 (stereo not drawn) | .
O=C(Cn1cccc1-c1nc(-c2ccc3c(c2)OCO3)no1)Nc1ccccc1 | 2.8µM
Cc1noc(C)c1CN[C@@H]1C[C@H](CO)[C@@H](O)[C@H]1O | .
COc1cc(OC)nc(N2C[C@H]3OC(=O)N(Cc4ccccc4OC)[C@H]3C2)n1 | 3.5µM
O=C(CCc1nc(C2CCCN2C(=O)C2CC2)no1)NCCC1=CCCCC1 (stereo not drawn) | .
COc1cc2c(cc1OC)C(COc1ccc3c(C)cc(=O)oc3c1)N(C(=O)c1cccc(OC)c1OC)CC2 (stereo not drawn) | 8.9µM
Cc1nc(CC2CCN(C(=O)c3cccn3C)CC2)n[nH]1 | .
